# This is part of a sample that, as a whole, favours compounds with a hit. Of some 79,000 tested, about 15% had one in any assay. Values without a mark were called inactive. The source made the active and inactive calls. No stated cut-off is given here; in the data, active means growth inhibition above about 70%; inactive means the rest.
# Assay: NCI Yeast Anticancer Drug Screen. Data for the rad50 strain (AID 155);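 further: 0% = growth of vehicle-only cultures of the same strain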
# Conditions: S. cerevisiae rad50 strain growth inhibition; at 5.0 µM (retest, dose inferred, filed as 0.5); active compounds read high
# Method in brief: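 Genetically altered yeast (DNA repair pathway); compound treatment; growth inhibition vs vehicle ctrl.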
row,Structure (SMILES),growth inhibition
1,N#C/C(=N\O)C(N)=O,19%
2,COc1ccc(C(N)=O)cc1,14%
3,CC1=C(/C=C/C(C)=C/C(=O)O)C(C)(C)CCC1,2%
4,CC(=O)Oc1c(Br)cc(Br)cc1C(OC(C)=O)OC(C)=O,20%
5,CCCCCCN(CCCCCC)CCCCCCCCCCCO,15%
6,COc1cccc(NC(=O)c2c(SC)n[nH]c2N)c1,26%
7,O=C(O)/C=C\C(=O)NNc1ccccc1,12%
8,Oc1ccc(Cc2cccc(Cl)c2)c(O)c1,-1%
9,C=COC(=O)c1ccccc1C(=O)OCCCC,8%
10,O=C(O)c1ccc(-c2ccccc2)cc1,12%
11,N#CC(c1ccccc1)C(c1ccccc1)c1ccccc1 (centres undefined),13%
12,CC(C)(C)c1cc([N+](=O)[O-])c(O)c([N+](=O)[O-])c1,36%
13,CSC(SC)=C(C#N)C(=O)Nc1cccc(Cl)c1,78% (active)
14,CCOC(=O)C(NC(C)=O)C(=O)c1ccccc1 (centres undefined),-3%
15,O=[N+]([O-])/C=C/c1cccs1,95% (active)
16,C/C(=N\Nc1ccc(Cl)cc1)C(=O)O,17%
17,CC(=O)Nc1ccc(/C=N/NC(=S)NCC(C)C)cc1,4%
18,CCCCN(CCCC)C(=O)C(C)OC(C)=O (centres undefined),0%
19,C=CCCCCCCCCC(=O)NN,18%
20,C1CCC(CCCc2nn[nH]n2)CC1,20%

row,Structure (SMILES),growth inhibition
1,CSS(C)(=O)=O,59%
2,Clc1ccc(-n2ncc3c(Cl)nc(Cl)nc32)cc1,98% (active)
3,C(CCc1nn[nH]n1)CCC1CCCCC1,13%
4,Oc1ccc(/C=C/c2ccc(Cl)cc2)cc1,-26%
5,Cc1ccc2[nH]cc(CC(=O)O)c2c1,95% (active)
6,CN(C)c1cc(N)c(Cc2c(N)cc(N(C)C)cc2Cl)c(Cl)c1,5%
7,O=C1c2ccccc2-c2ccc(O)cc21,58%
8,CC(=O)Oc1ccc(OC(C)=O)c2c1CC=CC2,3%
9,O=c1c2ccccc2ncn1O,-1%
10,CC(C)(C)C(=O)CC(c1ccccc1)c1ccccc1,11%
11,Cc1cccc(N=NC(C#N)C#N)c1,30%
12,CC(=O)Nc1nc(-c2ccccc2)cs1,1%
13,CC(C)c1cc([N+](=O)[O-])c(O)c([N+](=O)[O-])c1,46%
14,CC(C)NC(=O)C(C)O (centres undefined),4%
15,CN(C)CNC(=S)S,98% (active)
16,CCCCNC(=O)C(C)O (centres undefined),5%
17,COc1cccc(NC(=O)c2c(SC)c(C#N)c(=O)n(N)c2N)c1,4%
18,COc1ccc(/C(C#N)=C/c2cccc(N)c2)cc1,6%
19,CCCCC(CC)CNC(=O)CI (centres undefined),11%

# Source: PubChem BioAssay (NCI)
